GDH-TPI inh: GDH-TPI coupling enzyme inhibitors, primary screen, artefact control for M. tuberculosis FBA inhibitor project, biochemical, absorbance, full deck | GDH-TPI coupled enzyme counterscreen, NADH absorbance | inhibition, % at 4.8 µM | hit rate 1.2% among 360,000 | AID 588335, 2011; in the data active = inhibition above about 30%;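 note: 0% = DMSO wells and 100% = wells lacking the enzyme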
UGM FP inh: M. tuberculosis UGM enzyme inhibitors, primary screen, biochemical, fluorescence polarization, single point; inhibition, % at 10 µM; purified UGM, fluorescence polarization probe displacement; hit rate 0.06% among 320,000; UDP-galactopyranose mutase (Mycobacterium tuberculosis (strain ATCC 25618 / H37Rv)), …; in the data active = inhibition above about 10%, passing the limit was not always enough; inconclusive = no clear call, values can overlap the other calls
Target sequence (P9WIQ1 whole entry, looked up): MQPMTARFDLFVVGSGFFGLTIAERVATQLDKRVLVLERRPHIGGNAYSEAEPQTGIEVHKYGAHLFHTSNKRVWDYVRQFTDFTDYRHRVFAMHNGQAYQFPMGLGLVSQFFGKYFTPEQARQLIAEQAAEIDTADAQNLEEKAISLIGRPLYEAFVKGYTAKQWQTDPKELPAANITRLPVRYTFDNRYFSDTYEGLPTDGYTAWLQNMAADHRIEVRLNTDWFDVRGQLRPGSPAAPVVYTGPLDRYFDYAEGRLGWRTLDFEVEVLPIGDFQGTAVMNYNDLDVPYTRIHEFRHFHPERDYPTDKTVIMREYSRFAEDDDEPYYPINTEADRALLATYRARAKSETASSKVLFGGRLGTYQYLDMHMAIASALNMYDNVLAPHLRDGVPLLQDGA
Rv3671c protease: Rv3671c serine protease inhibitors, primary screen, biochemical, fluorescence polarization, M. tuberculosis H37Rv; P9WHR9; hit rate 0.048% among 320,000; inhibition, % at 5.96 µM; in the data active = inhibition above about 38%;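 note: extracellular domain of Rv3671c used as enzyme; 0% = enzyme with DMSO and 100% = no enzyme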
FBA Mtb inh: Mtb FBA enzyme inhibitors, primary screen, biochemical, fluorescence, strain H37Rv; Fructose-bisphosphate aldolase (Mycobacterium tuberculosis (strain ATCC 25618 / H37Rv)), …; purified M. tuberculosis FBA, fluorescence read-out; inhibition, % at 1 µM; hit rate 2.3% among 360,000; in the data active = inhibition above about 27%;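 note: 0% = vehicle and 100% = reference inhibitor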
Mtb bLac sens: beta-lactam sensitization of Mtb H37Rv, H37Rv | M. tuberculosis H37Rv growth with meropenem, percent inhibition | hit rate 0.27% among 330,000 | AID 434955, 2010 | inhibition, % at 25 µM; call rule not given here;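 note: growth measured after seven days incubation then overnight dye step; 0% = bacteria only wells and 100% = bacteria with antibiotic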
* hit, by the source's call; ? = inconclusive; nt = no result given; + = active, no number. Rows were chosen to be rich in hits. Some 3.5% of all compounds tested hit in one or more screens of this group.

SMILES | GDH-TPI inh | UGM FP inh | Rv3671c protease | FBA Mtb inh | Mtb bLac sens
COCCCNC(=S)N/N=C/c1cccc(OC)c1O | 4 | -5 | 0 | 5 | 96
CNC(=S)N(CCO)Cc1cc2cc3c(cc2[nH]c1=O)OCO3 | 21 | -1 | -7 | 33* | -6
Cc1c(Cl)cc(C(C)C)c(O)c1CN1CCOCC1 | 10 | nt | nt | 3 | nt
COc1cc(C(C)=O)ccc1OC(=O)c1cc2cccc(OC)c2oc1=O | 57* | -1 | 11 | -2 | -1
Cc1cn([C@H]2C[C@H](O)[C@@H](CCC(=O)NCC3CCCO3)O2)c(=O)[nH]c1=O (stereo partly drawn) | nt | nt | nt | 0 | nt
CNCc1sccc1C | 3 | 2 | 1 | 34* | -6
Cc1cc(OCC(=O)NCC(O)c2ccccc2)c2c3c(c(=O)oc2c1)CCCC3 (stereo not drawn) | 7 | -2 | -2 | 12 | -1
COc1ccc(COC(=O)C2CCN(S(=O)(=O)c3ccc(C)cc3)CC2)cc1 | 10 | 2 | 3 | -2 | -4
COc1cc(-c2nnc(-c3cccs3)o2)cc(OC)c1OC | 22 | 0 | -9 | 12 | 23
CSc1ccc(C2N=C(c3ccccc3)NO2)cc1 (stereo not drawn) | -4 | 1 | -5 | 4 | -2
NS(=O)(=O)c1ccc(N2N=C(c3ccc(Br)cc3)CC2c2ccc(F)cc2)cc1 (stereo not drawn) | 28 | 1 | 10 | + | 97
COc1cc2c(cc1O)CC[n+]1cc3c(OC)c(OC)ccc3cc1-2 | 33* | 3 | -1 | -4 | 2
COc1cc(C2CC(c3ccccc3)=NN2c2ccccc2)ccc1OCC(=O)O (stereo not drawn) | 12 | 3 | 0 | + | 0
Cc1cc(C)cc(Oc2coc3cc(O)ccc3c2=O)c1 | 1 | -2 | -12 | 24 | 0
O=C(c1ccccc1)C(Nc1ccccn1)c1ccccc1 (stereo not drawn) | 6 | -2 | -8 | 5 | -6
Cc1ccc(C(=O)N2CCC3(CC2)Oc2ccc(F)cc2C(=O)C32CC(c3ccccc3)=NO2)s1 (stereo not drawn) | 14 | -1 | -14 | 0 | 50
COCCCn1c(=S)[nH]c(C)c(C)c1=O | 1 | 2 | 7 | -2 | 2
O=S1(=O)N=C(N/N=C/C=C/c2ccccc2)c2ccccc21 | 40* | 3 | 0 | 2 | 1
O=C(N/N=C/C(Br)=C/c1ccccc1)c1ccc([N+](=O)[O-])cc1 | 10 | -2 | -7 | 0 | 14
N#C/C(=C(/O)CSc1n[nH]c(N)n1)c1nc2ccccc2[nH]1 | 32* | 0 | -6 | 4 | -3
Nc1nonc1-c1nc2ccccc2n1CC(=O)N/N=C/c1ccc(-c2ccccc2C(=O)O)o1 | 42* | 0 | -10 | 2 | -2
COCCn1c(=NC(=O)/C=C/c2cccs2)sc2cc(NC(C)=O)ccc21 | 31* | 0 | -20 | 0 | 3
Cn1cnnc1SCc1ccc(C(=O)N=Nc2c(O)n(C)c3ccccc23)cc1 | 33* | -4 | -3 | 2 | -2
Nc1nccnc1C(=O)OCC(=O)c1ccc[nH]1 | 12 | -2 | 7 | 165* | -6
COc1ccc(-c2c(-c3cc(OC)cc(OC)c3)n(C)c3ccc(-c4cccc5[nH]ccc45)cc23)cc1 | 28 | 2 | -2 | 121* | 3
SMILES | GDH-TPI inh | UGM FP inh | Rv3671c protease | FBA Mtb inh | Mtb bLac sens
O=C(CSc1nccc(=O)[nH]1)N1N=C2/C(=C/c3ccco3)CCCC2C1c1ccco1 (stereo not drawn) | 12 | 1 | -4 | 1 | 0
COc1ccc(/C(C#N)=C/c2ccccn2)cc1 | 32* | -1 | -11 | 24 | 8
COc1ccc(C2C3=C(CCCC3=O)Nc3n[nH]c(C)c32)cc1OC (stereo not drawn) | 8 | 1 | -7 | -1 | -5
CCOP(=O)(OCC)c1nc(-c2cccc3ccccc23)oc1N1CCCCC1 | 2 | 1 | 4 | 175* | 6
O=C(Nc1ccc2c(c1)OCCO2)N1CCN(Cc2ccccc2)CC1 | 32* | 0 | 5 | 1 | -3
CCc1cc2c3c(c(=O)oc2cc1OC(C)C(=O)O)CCCC3 (stereo not drawn) | 16 | 2 | -1 | 159* | 2
Cc1ccc(S(=O)(=O)Nc2cccc3c2CCCC3)cc1 | 5 | -2 | -12 | -1 | 3
Cc1cc(C(=O)O)ccc1-c1ccc(/C=N/n2cnnc2)o1 | 50* | 2 | nt | 6 | 2
CCSc1nnc(NC(=O)c2c(-c3ccccc3Cl)noc2C)s1 | 0 | 1 | -9 | 2 | 73
Cc1nn(-c2ccccc2)c(Cl)c1/C=N/Nc1ccc(S(=O)(=O)Nc2ccccc2C(=O)O)cc1[N+](=O)[O-] | 47* | 0 | 9 | -6 | 15
COC(=O)c1[nH]c2ccc(Cl)cc2c1NC(=O)C1CC1 | 17 | 0 | 2 | 27 | -11
O=C(N/N=C/c1cccs1)c1c[nH]c2ccccc12 | 38* | -4 | 3 | 1 | 2
CCOC(=O)c1cc2ccc3ccccc3c2oc1=O | 8 | -2 | -1 | + | 7
CC(C)(C)OC(=O)N1CCC(C(=O)N[C@H](C(=O)O)c2ccccc2)(c2ccccc2)CC1 | -1 | -1 | -8 | 1 | -2
Cc1ccc(-c2cc(C(=O)NCc3ccco3)c3ccccc3n2)s1 | 24 | 5 | -6 | 113* | 2
Cc1cc(OCc2nn[nH]n2)c2c3c(c(=O)oc2c1)CCC3 | -3 | 2 | 4 | + | -2
Cc1ccc(C2C(C#N)=C3N=C(N)c4ccccc4N3C3=C2C(=O)CCC3)cc1 (stereo not drawn) | 31* | 0 | 12 | -3 | 81
Cc1ccsc1/C=N/N=C/c1sccc1C | 33* | 0 | -7 | 0 | -6
NC(=O)COc1ccc2cc(-c3ccc(F)cc3)c(=O)oc2c1 | 18 | -2 | 2 | + | 3
CN(C)CCNC(=O)c1ccccc1-c1cc2ccccc2c(=O)o1 | 3 | -3 | nt | 1 | 0
CCCN(CC(=O)Nc1ccccc1C)C(=O)/C=C/c1ccc(OCC)c(OC)c1 | 34* | -1 | -1 | 13 | -2
CN1CCN(C(=O)/C(=C/c2cn(S(=O)(=O)N(C)C)c3ccccc23)NC(=O)c2ccccc2F)CC1 | 8 | -3 | 10 | 0 | -7
CCOC(=O)C1(Cc2ccccc2)CCCN(C2CCCC2)C1 (stereo not drawn) | 1 | 1 | -6 | 4 | 1
COc1cccc(COc2ccc3ccc(=O)oc3c2)c1 | 10 | 1 | -1 | 9 | 6
CC(=O)Nc1ccc(-c2cc(C(=O)O)c3cc4ccccc4cc3n2)cc1 | 3 | nt | nt | 24 | nt
O=C(CCC(=O)N1CCN(c2ccc(Cl)c(Cl)c2)CC1)c1ccccc1 | -1 | 1 | -4 | -2 | 75
COC(=O)/C(=N/Nc1ccc(C)cc1)N1CCCc2ccccc21 | 23 | 1 | -2 | -1 | 99
COc1ccc2cc3cc(C(=O)NCC4CCCO4)oc3nc2c1 (stereo not drawn) | 30 | 0 | 4 | + | 10
CCCCC(=O)Nc1cccc(-c2cn3ccccc3n2)c1 | 4 | -2 | 2 | 33* | 0
O=C(N/N=C/c1ccccn1)c1[nH]c2ccc([N+](=O)[O-])cc2c1-c1ccccc1 | 41* | 1 | -32 | -2 | 52

Bioassay records: PubChem, several laboratories
